# Screening results from PubChem BioAssay.
# A selection: hits, their analogues and other compounds. The true share with any hit is near 3.5%.
# MITF inh = inhibitors of human MITF. AlphaScreen MITF homodimerization, bead proximity signal. inhibition, % at 2.6 µM. actives 0.91% (n = 650,000). AID 1259374; in the data active = inhibition above about 50%;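 note: 0% = vehicle wells with protein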
# Target sequence (O75030 whole entry, looked up): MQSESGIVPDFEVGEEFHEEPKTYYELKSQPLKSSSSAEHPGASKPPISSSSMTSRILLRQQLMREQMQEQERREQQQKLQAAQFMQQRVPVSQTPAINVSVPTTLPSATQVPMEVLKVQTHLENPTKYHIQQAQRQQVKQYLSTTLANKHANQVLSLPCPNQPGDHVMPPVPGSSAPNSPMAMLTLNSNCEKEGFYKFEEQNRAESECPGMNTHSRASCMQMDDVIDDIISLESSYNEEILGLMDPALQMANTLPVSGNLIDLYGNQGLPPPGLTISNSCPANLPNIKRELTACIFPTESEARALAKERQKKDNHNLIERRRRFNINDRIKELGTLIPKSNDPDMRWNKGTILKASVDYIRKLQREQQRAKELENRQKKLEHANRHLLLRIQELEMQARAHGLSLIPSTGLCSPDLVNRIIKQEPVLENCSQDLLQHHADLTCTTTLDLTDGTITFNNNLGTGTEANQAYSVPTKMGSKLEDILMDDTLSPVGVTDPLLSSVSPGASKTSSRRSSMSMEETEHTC
# FBW7 activator = activators of human E3 ligase FBW7. Q969H0. AlphaScreen FBW7–phospho-cyclin E peptide binding, activator screen. normalized activity (activation), % at 26.1 µM. actives 0.13% (n = 650,000); in the data active = normalized activity above about 1.9%;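 note: purified mutant Fbw7 with reduced substrate affinity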
# TEAD-YAP block = TEAD-YAP interaction inhibition; AID 1259422; actives 1.4% (n = 640,000); HEK-TIYL cells, TEAD-Gal4/YAP UAS-luciferase luminescence; inhibition, % at 9.12 µM; in the data active = inhibition above about 32%;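 note: 0% = median of test compound wells and 100% = reference inhibitor wells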
# GPR151 activ = activates the human receptor GPR151. Q8TDV0. PathHunter beta-arrestin GPR151 cells, luminescence. activation, % at 11.2 µM. actives 1% (n = 650,000). AID 1508602; in the data active = activation above about 4.9%;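 note: 0% = median of compound wells and 100% = cells with positive control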
# The depositor's hits bear a star.
SMILES,MITF inh,FBW7 activator,TEAD-YAP block,GPR151 activ
O=C1C(N2CCCCC2)=C(N2CCCCC2)C(=O)c2ccccc21,-7,-1,-2,-3
Cc1ccc(Oc2ccc(S(=O)(=O)N3CCOCC3)cc2C(N)=O)c(-n2nc3ccccc3n2)c1,0,0,41*,0
CCOC(=O)c1c(C)[nH]c(C(=O)N/N=C\c2ccccc2Cl)c1C,-7,0,40*,3
O=C(C1CCN(c2ccc(-c3ccc(F)cc3)nn2)CC1)N1CCc2ccccc21,-3,0,-8,0
CN1CC(=O)N2CCN(C(=O)c3cc(Cl)cc(Cl)c3)C[C@@H]2C1=O,30,0,13,1
CCc1sc(NC(=O)CN2CCCC2)nc1-c1ccccc1,5,0,22,1
COc1ccc(C(=O)Nc2ccccc2C(=O)Nc2nc3ccccc3n2C)cc1,-5,0,94*,-2
Cc1cc(C)cc(OCC(=O)Nc2ccc(NC(=O)c3cccs3)cc2)c1,-11,2.2*,-8,0
Oc1ccc(CCNc2nc(Nc3cnccn3)nc3c2ncn3-c2ccsc2)cc1,2,0,66*,-1
COc1ccc(CCNC(=O)c2nnn(-c3ccc4c(c3)OCCO4)c2N)cc1OC,5,0,65*,1
O=C(NC(n1cccnc1=O)C(Cl)(Cl)Cl)c1ccco1 (stereo not given),-10,0,-5,0
CC(C)(C)OC(=O)N1CCC(Nc2ccnc(Cl)n2)CC1,5,0,35*,1
Cc1ccccc1NC(=O)c1ccc(C)c(S(=O)(=O)Nc2ccc(Br)cc2)c1,12,0,14,-1
Nn1c(SCc2cc(=O)oc3cc(O)c(O)cc23)nnc1-c1ccncc1,85*,-1,-6,0
COc1ccc(-c2n[nH]c3c2C(c2ccc(F)cc2)NC3=O)cc1 (stereo not given),4,0,14,2
Cc1cccc(CN2CCN(C3CCCCCC3)CC2)c1,50,0,-4,0
COc1ccc(OC)c(-n2cnc3cc(C(=O)NCc4ccccc4Cl)ccc32)c1,2,0,0,-1
CC1=C(C(=O)Nc2cccnc2)C(c2ccc([N+](=O)[O-])cc2)C2=C(CCCC2=O)N1 (stereo not given),25,0,-4,1
CCN(CC)C(=O)c1sc2ncnc(NCc3ccco3)c2c1C,6,0,0,0
Clc1ccc(-n2ncc3c(Nc4ccc(Br)cc4)ncnc32)cc1,-2,0,42*,1
O=C(/C=C/Nc1ccccc1F)c1ccc(Br)cc1,23,1,-47,-2
O=[N+]([O-])c1ccc(C(Nc2ccccn2)c2ccc3cccnc3c2O)cc1 (stereo not given),15,-1,72*,0
CC(NC(=O)c1cccc(Br)c1)C1CCCO1 (stereo not given),-24,0,-7,0
COC(=O)c1c(NC(=O)/C=C/C(=O)O)sc(Cc2ccccc2)c1C,2,1,36*,-1
O=C(Nc1nc2cc3c(cc2s1)OCO3)C1=COCCO1,4,0,52*,-12
SMILES,MITF inh,FBW7 activator,TEAD-YAP block,GPR151 activ
Cc1sc2ncnc(SCc3cc(=O)oc4cc(O)c(O)cc34)c2c1C,64*,0,9,-2
COc1cccc(/C=C2\SC(N3CCCC3)=NC2=O)c1OC,6,0,8,0
COc1cccc(-c2nnc3sc(CN4CCCCC4)cn23)c1,0,0,48*,-1
O=C(Nc1ccc(Oc2cc(Oc3ccccc3)cc([N+](=O)[O-])c2)cc1)c1nc2nc(-c3ccccc3)cc(C(F)(F)F)n2n1,2,0,-1,-4
O=C(NCCCN1CCOCC1)c1cc(COc2ccc(F)cc2F)on1,22,0,7,-1
CCOC(=O)N1CCN(C(=O)C2CC23CCN(Cc2ccncc2)CC3)CC1 (stereo not given),-9,0,-2,-1
CCN(CC)CCCNC(=O)/C=C/c1cccc([N+](=O)[O-])c1,-5,0,-2,0
Cc1ccc(NC(=O)CSc2nc3ccccc3nc2Cc2cccc([N+](=O)[O-])c2)cc1Cl,5,0,4,3
CCc1ccccc1N(C(C)=O)C1C=CS(=O)(=O)C1 (stereo not given),2,0,0,5
CCOC(=O)C1=C(C)NC2=C(C(=O)CCC2)C1c1ccc(Cl)cc1 (stereo not given),-3,0,-2,-1
